Compound activity deposited in PubChem BioAssay by National Center for Advancing Translational Sciences (NCATS).
G9a block: blocks human histone lysine methyltransferase G9a. hit rate 8.8% among 350,000. Q96KQ7. Potency, µM (series often up to 102 µM), for inactives: at the top dose activity, negative = inhibition, usual class: inhibitors. AID 504332. G9a H3K9 monomethylation, AlphaScreen, 2 h; note: potency is the fitted concentration of half-maximal effect; % is set by controls: 0 for no effect and ±100 for the full control effect; nearly all actives have a fitted effect of over 75% in size
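Quantitative HTS format: methyltransferase activity on a biotin-tagged H3K9 peptide is measured by AlphaScreen, using a rabbit anti-monomethyl-H3K9 antibody with streptavidin donor and anti-IgG acceptor beads. Final levels are 20 nM enzyme, 500 nM peptide, 20 uM SAM; 2 h RT.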
BAZ2B block: inhibitors of human BAZ2B bromodomain; AID 504333; AlphaScreen BAZ2B-H3K14Ac peptide displacement; hit rate 4.4% among 360,000; Q9UIF8; Potency, µM (doses to about 114 µM), inactives show top-dose activity change, negative = inhibition, hits mostly inhibitors; note: potency is the fitted concentration of half-maximal effect; % is set by controls: 0 for no effect and ±100 for the full control effect; nearly all actives have a fitted effect of over 60% in size
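BAZ2B (50 nM) with biotin-H3(5-23)K14Ac peptide (50 nM) in PBS pH 7.4, 0.01% Tween-20, preformed 30 min, then compound 30 min at room temperature; top concentration 110uM. AlphaScreen streptavidin donor/nickel chelate acceptor beads (10 ug/mL final), 20 min dark, signal read.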
JMJD2A Tudor: inhibitors of human JMJD2A Tudor domain. O75164. AlphaScreen JMJD2A-Tudor / H3K4me3 peptide binding. Potency, µM (series often up to 114 µM), for the others: top-dose activity change, negative = inhibition, usual class: inhibitors. hit rate 4.4% among 390,000. AID 504339; note: potency is the fitted concentration of half-maximal effect; % is set by controls: 0 for no effect and ±100 for the full control effect; nearly all actives have a fitted effect of over 50% in size
PLK1 PBD block: PLK1 (human) polo-box domain binding inhibition. Plk1 PBD binding of FITC phosphopeptide, fluorescence polarization. P53350. hit rate 2.8% among 360,000. Potency, µM, for inactives: max response, negative = inhibition, most hits filed as inhibitors. AID 720504; note: potency is the fitted concentration of half-maximal effect; series mostly up to about 57 µM; % is set by controls: 0 for no effect and ±100 for the full control effect; nearly all actives have a fitted effect of over 65% in size
PI5P4K alpha inh: PI5P4K alpha (human) kinase inhibition. P48426. PI5P4Kalpha enzyme, ADP-Glo luminescence, 60 min; hits give low values. max response, %. hit rate 1.2% among 330,000; active = max response of -50% or lower; inconclusive = between -30% and -50%; inactive = -30% or higher; note: value at the top dose of about 77 µM; % is set by controls: 0 for no effect and ±100 for the full control effect
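PI5P4Kalpha ADP-Glo assay; 5 microM ATP final; 60 min RT reaction; HEPES pH 7.4/EGTA/CHAPS, 5% DMSO; controls lacking substrate or enzyme; luminescent end-point.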
HP1b chromo inh: blocks HP1-beta chromodomain binding to methylated histone tails; P83916; AlphaScreen HP1-beta / biotin-H3K9me3 peptide binding; Potency, µM (highest dose often 114 µM), inactives show at the highest dose activity change, negative = inhibition, hits mostly inhibitors; hit rate 0.56% among 390,000; AID 540317; note: potency is the fitted concentration of half-maximal effect; nearly all actives have a fitted effect of over 70% in size
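HP1-beta protein (50 nM final) preincubated 30 min at room temperature with biotinylated H3(1-18)K9me3 peptide (50 nM) in PBS pH 7.4, 0.01% Tween-20, then compound added for 30 min. AlphaScreen streptavidin donor/nickel chelate acceptor beads (10 ug/mL final), 30 min dark, luminescence read.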
* = called active by the depositor; ? = inconclusive; . = not tested or not shown; ! = not active in a repeat; [ ] = another dose, or the depositor's remark. Sampled rows, rich in hits. Any-hit rate of the full collection: about 12%. Unless noted, calls come from the whole dose curve; as a rule, active = well fitted curve in the direction sought with a large enough effect; inconclusive = small, poorly fitted or top-dose-only effect, or another doubt; inactive = no such curve, though single readings can be large; an effect the other way counts as inactive or inconclusive.

SMILES	G9a block	BAZ2B block	JMJD2A Tudor	PLK1 PBD block	PI5P4K alpha inh	HP1b chromo inh
COc1ccc(C(=O)NC(C)c2nc3ccccc3n2C)cc1OC (centres undefined)	-17.2%[59 µM]	2.4%	-22.1%	-8.5%	-1.6	28.9%
Cc1ccc(C)c(Cn2c(=O)n(Cc3ccccc3)c(=O)c3sc4ccccc4c32)c1	16.5%[59 µM]	-19.0%	0.3%	.	.	43.3%
NCCCNCCCCNCCCN	12.6µM*!	.	-19.7%	-0.6%	3.6	13.0%
O=C1c2cccnc2C(Nc2ccccc2)N1Cc1ccco1 (centres undefined)	25.1µM*	56.2µM*	31.6µM*	-29.8%	.	11.3%
Cc1c(Cl)ccc2c1NC(=O)[C@]21N[C@@H](CCC(N)=O)[C@H]2C(=O)N(c3ccc(F)cc3)C(=O)[C@H]21	14.1µM*	2.8%	-7.9%	-3.2%	5.2	47.0%
CC(=O)N1CCC(=NNc2nc3ccccc3[nH]2)CC1	44.7µM*	28.2µM*	25.1µM*	-14.0%	-3.1	?
Cc1nc(SCC(=O)N(C)Cc2ccco2)c2c(C)c(C)sc2n1	50.1µM*	-26.0%	-28.2%[57.1 µM]	?	0.0	23.6%
O=C(NCc1ccccc1Cl)c1ccc2c(c1)NC(=O)C(CS(=O)(=O)Cc1ccc(Cl)cc1)N2 (centres undefined)	28.2µM*	-0.4%	?	.	.	-5.5%
CCOc1ccc(NC(=O)c2c[nH]n3c(=O)cc(C4CCN(C(=O)OC(C)(C)C)CC4)nc23)cc1	11.2µM*	-8.7%	-22.8%	?	-2.7	14.2%
CN1CCN(c2cc3c(c4c2[nH]c2ccccc24)C(=O)CC(C)(C)C3)CC1	56.2µM*	-32.1%	?	-8.1%	2.2	20.1%
CCOc1cc(/C=C2\C(=N)N3N=C(S(C)(=O)=O)SC3=NC2=O)ccc1OCCOc1cccc(OC)c1	-0.6%[2.33 µM]	70.8µM*	79.4µM*	26.7µM*	-79.7*	?
O=C(NCC(=O)N(c1ccccc1F)C(C(=O)NC1CCCC1)c1cccnc1)c1ccco1 (centres undefined)	21.1%	4.2%	-8.6%	-13.2%	0.3	-4.2%
N#CC1=C(Nc2ccccc2)SC=C(c2ccccc2)N=C1N1CCOCC1	50.1µM*	-1.5%	-17.9%	-6.2%	0.6	36.0%
C=CCOc1ccc(C2NC(=O)c3ccccc3O2)cc1 (centres undefined)	-2.7%	8.4%	-14.0%	-9.3%	7.2	49.9%
CC1(C)CC(N=C2C([N+](=O)[O-])=CC=C3C2=NC2(CCCCC2)N3O)CC(C)(C)N1	.	-34.7%	-12.5%	0.5%	-0.8	-10.2%
COc1cc(OC)c(OC)cc1CN1CCN(Cc2cccc(F)c2)CC1	?	-31.1%	56.2µM*	-5.5%	-0.5	-14.9%
CCCCNC(=O)C1Cc2cc(S(=O)(=O)N3CCCC3)ccc2N1C(C)=O (centres undefined)	8.1%	-4.8%	-14.4%	-21.6%	0.2	49.1%
COc1ccc(N2C(=O)c3ccc(C(=O)OC(C)C)cc3C2=O)cc1	-1.1%[59 µM]	4.5%	?	2.67µM*	-20.8	?
Cc1c(CCO)c(=O)n(-c2ccccc2)n1S(=O)(=O)c1ccc([N+](=O)[O-])cc1	?	-30.4%	-5.3%[57.1 µM]	?	-4.7	17.5%
CCOc1ccccc1C(=O)N(Cc1ccco1)Cc1ccco1	-6.4%[59 µM]	-25.2%	-28.0%	.	.	12.2%
CC(C)NC(=O)N1CCCC2(CCN(C(=O)c3ccco3)CC2)C1	1.4%[12.7 µM]	.	.	.	.	.
CCCCCC(=O)Nc1cc(S(=O)(=O)O)cc2cc(S(=O)(=O)O)cc(O)c12	.	.	1.12µM*	5.97µM*	-86.1*	1.41µM*
CN1CCN(c2ncc3c(n2)CCN(Cc2ccc(Br)s2)C3)CC1	-6.0%[12.7 µM]	-27.7%	79.4µM*	.	.	11.0%
CC(C)CN1C(=O)NC(NS(=O)(=O)c2ccc(N)cc2)(C(F)(F)F)C1=O (centres undefined)	17.4%[59 µM]	4.1%	-5.8%	21.2µM*	-2.9	31.3%
COC(=O)C1=C(C)N(CC2CCCO2)C(=O)/C1=C\c1ccc(O)cc1 (centres undefined)	?	?	35.5µM*	-8.6%	-5.6	?
SMILES	G9a block	BAZ2B block	JMJD2A Tudor	PLK1 PBD block	PI5P4K alpha inh	HP1b chromo inh
COC(=O)c1ccc(C2N=C(c3cccs3)CC(c3ccccc3O)N2)cc1 (centres undefined)	44.7µM*	-6.5%	-27.5%	-11.7%	3.4	15.0%
Cc1cc(C)c(NC(=O)Cn2c(=O)n(-c3ccc(F)cc3)c(=O)c3c(C)c(C(=O)N(C)C)sc32)c(C)c1	0.0%[59 µM]	-15.9%	-11.3%	.	.	21.9%
Cc1cccc(/C=C/C(=O)c2ccc(NC3=NCCCS3)cc2)c1	?	?	44.7µM*	-14.6%	-5.8	-16.4%
C/C(Cc1ccccc1)=N\NC(=O)CNC(=O)c1ccccc1	24.1%[59 µM]	5.8%	-7.0%	-9.3%	0.2	33.5%
CCC(CNC(=O)c1c(C)nn(-c2ccccc2)c1Cl)c1ccccc1 (centres undefined)	18.7%	6.2%	16.7%	0.3%	7.9	53.8%
O=C(CCCCCN1CCN(c2ccccc2-c2ccccc2)CC1)NC1CCCc2ccccc21 (centres undefined)	12.6µM*	.	.	.	.	.
O=c1ccsc2ccccc12	.	.	-0.7%	-9.6%	1.4	14.4%
COc1ccccc1N1CCN(CC(O)COc2ccc(C)c(C)c2)CC1 (centres undefined)	-28.3%	?	?	-11.9%	0.0	13.1%
COc1cc(OC)c(NC(=O)CSCc2nc(-c3ccc(OC)c(OC)c3)no2)cc1Cl	6.1%[59 µM]	-0.4%	-11.6%	.	.	42.4%
O=C(COc1c(Cl)cccc1Cl)NN1C(=O)CSC1=S	-9.3%	-15.7%	?	18.9µM*	-11.0	-2.2%
OC(CN1CCCCCC1)CN(c1ccccc1)c1ccccc1 (centres undefined)	-17.0%	-15.0%	-27.9%	2.6%	0.7	3.2%
CCNc1nc(NCC)n2c(SCC(=O)Nc3ccc(NC(C)=O)cc3)nnc2n1	50.1µM*	50.1µM*	-25.3%	-4.7%	-1.4	-0.2%
COc1ccc(N2CCN(CCNC(=O)Nc3ccc(C)c(Cl)c3)CC2)cc1	25.1µM*	-34.9%	-27.8%	-16.8%	2.1	2.0%
Cc1ccc(C(C)C)c(OCC(=O)NCC2(N3CCOCC3)CCCCC2)c1	-3.8%[59 µM]	11.9%	-18.2%	.	.	38.1%
Cc1c(NC(=O)CN2C(=O)NC(C)(c3ccc(OC(F)F)cc3)C2=O)c(=O)n(-c2ccccc2)n1C (centres undefined)	50.1µM*	0.6%	0.0%	-3.5%	-6.4	19.7%
S=C(Nc1ccccc1)Nc1nc2ccccc2n1CCOc1ccccc1	-39.0%[59 µM]	6.31µM*	44.7µM*	-22.0%	.	-10.1%
S=c1[nH]nc(C2CCCCC2)n1/N=C/c1ccco1	1.41µM*	-9.0%	12.6µM*	-17.8%	5.5	-4.9%
Cc1cc(C)cc(C(O)c2ncc(-c3ccc(Cl)cc3)[nH]2)c1 (centres undefined)	.	.	.	0.9%	16.2	.
